The values that follow come from PubChem BioAssay (NCI).

SMILES strings stand for the structures. Where “and” joins values, the source holds several entries; their conditions need not be identical. Equal values may be shown once. Compounds without any hit were thinned out: in the full panel of roughly 79,000, 15% have a hit. The source holds several records for some structures; these can differ, active in one and inactive in another. Calls of active or inactive are those of the source. Cut-off read from the data, not from the text of the source: active = growth inhibition above about 70%; inactive = the rest.

A short description of test [1]: NCI Yeast Anticancer Drug Screen. Data for the rad50 strain (AID 155).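 Note: 0% = growth of vehicle-only cultures of the same strain.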 Particulars: S. cerevisiae rad50 strain growth inhibition, stronger effect = higher value. A digest of the protocol:
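Growth of the mutant yeast was measured after compound exposure and referenced to vehicle-treated cultures.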

Test [2] can be described thus: NCI Yeast Anticancer Drug Screen. Data for the mec2-1 strain (AID 157). The following applies: S. cerevisiae mec2-1 strain, stronger effect = higher value. Summed up: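 Yeast mec2-1 mutant treated with compound. Readout: growth inhibition vs vehicle controls.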
Test [3] in a line: NCI Yeast Anticancer Drug Screen. Data for the sgs1 mgt1 strain (AID 161).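 Note: 0% = growth of cultures given vehicle only.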 The following applies: S. cerevisiae sgs1 mgt1 strain, stronger effect = higher value. Summed up: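 Inhibition of yeast growth, normalised to vehicle-treated controls, is reported for a strain bearing genetic alterations in DNA damage repair.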
A short description of test [4]: NCI Yeast Anticancer Drug Screen. Data for the cln2 rad14 strain (AID 165).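 Note: 0% = growth equal to vehicle treated cultures.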 The following applies: S. cerevisiae cln2 rad14 strain, stronger effect = higher value. Summed up: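 cln2 rad14 yeast strain; compound exposure; growth inhibition read vs vehicle controls.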
The nature of test [5]: NCI Yeast Anticancer Drug Screen. Data for the bub3 strain (AID 167). Particulars: S. cerevisiae bub3 mutant strain, stronger effect = higher value. Summed up:
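Whole-cell yeast assay. The mutant strain was incubated with compounds, and growth inhibition was determined by comparison with vehicle-treated cells.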

Test [6] can be described thus: NCI Yeast Anticancer Drug Screen. Data for the mlh1 rad18 strain (AID 175). The following applies: S. cerevisiae mlh1 rad18 strain growth inhibition, stronger effect = higher value. A digest of the protocol: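 Yeast w/ defined DNA-repair lesions; compound exposure; growth vs vehicle controls → % inhibition.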
Setting [7] is: at 5.0 µM (retest, dose inferred, filed as 0.5).
Where [8] appears, read: at 50.0 µM (retest, dose inferred, filed as 5.0).

For `CCC1=C(C)/C(=C/c2[nH]c(C)c(CC)c2C)N=C1C`, the growth inhibition in test [1] (setting [7]) is -3% (inactive) and -5% (inactive); in test [1] (setting [8]) it was 20% (inactive) and -58% (inactive); in test [1] (at 50.0 µM), 61.1% (inactive) and 33% (inactive); in test [2] (setting [7]), 6% (inactive) and 0% (inactive); in test [2] (setting [8]), 48% (inactive) and 53% (inactive); in test [2] (at 50.0 µM), 66.5% (inactive) and -2.85% (inactive). Also, the growth inhibition in test [3] (setting [7]) is 0% (inactive) and -2% (inactive); in test [3] (setting [8]), 51% (inactive) and 32% (inactive); in test [3] (at 50.0 µM), 76.2% (active) and 78.1% (active); in test [4] (setting [7]), -12% (inactive) and -15% (inactive); in test [4] (setting [8]) it was 31% (inactive) and 6% (inactive); in test [4] (at 50.0 µM), 18.6% (inactive) and -57.5% (inactive). Moreover, the growth inhibition is 26% (inactive) and 5% (inactive) in test [5] (setting [7]); 45% (inactive) and 33% (inactive) in test [5] (setting [8]); 31.2% (inactive) and 22.6% (inactive) in test [5] (at 50.0 µM); -7% (inactive) and 4% (inactive) in test [6] (setting [7]); 61% (inactive) and 48% (inactive) in test [6] (setting [8]); 60.5% (inactive) and 21.7% (inactive) in test [6] (at 50.0 µM).
With `CO[C@H](C(=O)[C@@H](O)[C@@H](C)O)[C@@H]1Cc2cc3cc(OC4CC(OC5CC(O)C(O)C(C)O5)C(O)C(C)O4)c(C)c(O)c3c(O)c2C(=O)[C@H]1OC1CC(OC2CC(OC3CC(C)(O)C(O)C(C)O3)C(O)C(C)O2)C(O)C(C)O1` (some centres undefined), the growth inhibition was 12% (inactive) in test [1] (setting [7]); 77% (active) in test [1] (setting [8]); 72.1% (active) and 5.15% (inactive) in test [1] (at 50.0 µM); 7% (inactive) in test [2] (setting [7]); 39% (inactive) in test [2] (setting [8]); 33% (inactive) and -0.5% (inactive) in test [2] (at 50.0 µM). For the same compound, the growth inhibition in test [3] (setting [7]) is 6% (inactive); in test [3] (setting [8]) it was 37% (inactive); in test [3] (at 50.0 µM) it was 62.4% (inactive) and 17.8% (inactive); in test [4] (setting [7]) it was 21% (inactive); in test [4] (setting [8]) it was 47% (inactive); in test [4] (at 50.0 µM), 93.2% (active) and 11.2% (inactive). The growth inhibition in test [5] (setting [7]) was -2% (inactive); in test [5] (setting [8]), 43% (inactive); in test [5] (at 50.0 µM), 44.5% (inactive) and 24.1% (inactive); in test [6] (setting [7]) it was 4% (inactive); in test [6] (setting [8]), 33% (inactive); in test [6] (at 50.0 µM) it was 41.5% (inactive) and 14.4% (inactive).
On to `O=C1OC(c2cccnc2)OC(c2ccccc2)=C1C(=O)c1ccccc1` (centres undefined), for which the growth inhibition in test [1] (setting [7]) was 5% (inactive); in test [1] (setting [8]), 99% (active); in test [1] (at 50.0 µM) it was 99.4% (active); in test [2] (setting [7]), 23% (inactive); in test [2] (setting [8]), 99% (active); in test [2] (at 50.0 µM), 99.5% (active). For the same compound, the growth inhibition in test [3] (setting [7]) was 4% (inactive); in test [3] (setting [8]) it was 98% (active); in test [3] (at 50.0 µM) it was 99.5% (active); in test [4] (setting [7]) it was 12% (inactive); in test [4] (setting [8]) it was 99% (active); in test [4] (at 50.0 µM), 98.7% (active). Besides, the growth inhibition is -4% (inactive) in test [5] (setting [7]); 99% (active) in test [5] (setting [8]); 98.8% (active) in test [5] (at 50.0 µM); 33% (inactive) in test [6] (setting [7]); 99% (active) in test [6] (setting [8]); 99.2% (active) in test [6] (at 50.0 µM).
With `Clc1ccc(/C=C/c2ccccn2)c(Cl)c1`, the growth inhibition in test [1] (setting [7]) is 3% (inactive); in test [1] (setting [8]) it was 43% (inactive); in test [1] (at 50.0 µM), -14.9% (inactive) and 12.1% (inactive); in test [2] (setting [7]) it was -3% (inactive); in test [2] (setting [8]), 12% (inactive); in test [2] (at 50.0 µM), 6.2% (inactive) and 3.7% (inactive). Also, the growth inhibition was -2% (inactive) in test [3] (setting [7]); 5% (inactive) in test [3] (setting [8]); -23.1% (inactive) and 58% (inactive) in test [3] (at 50.0 µM); -6% (inactive) in test [4] (setting [7]); -4% (inactive) in test [4] (setting [8]); -0.55% (inactive) and 20.8% (inactive) in test [4] (at 50.0 µM). Besides, the growth inhibition in test [5] (setting [7]) was 51% (inactive); in test [5] (setting [8]) it was 10% (inactive); in test [5] (at 50.0 µM) it was -9.75% (inactive) and 4% (inactive); in test [6] (setting [7]), 1% (inactive); in test [6] (setting [8]), 11% (inactive); in test [6] (at 50.0 µM), -47.5% (inactive) and 31% (inactive).
On to `Nc1nc(=S)c2ncn(C3OC(CO)C(O)C3O)c2[nH]1` (centres undefined), for which the growth inhibition was 79% (active) in test [1] (setting [7]); 5% (inactive) in test [1] (setting [8]); 12.5% (inactive) and 38.5% (inactive) in test [1] (at 50.0 µM); 97% (active) in test [2] (setting [7]); 6% (inactive) in test [2] (setting [8]); 0.4% (inactive) and 92.5% (active) in test [2] (at 50.0 µM). Moreover, the growth inhibition in test [3] (setting [7]) is 66% (inactive); in test [3] (setting [8]), 26% (inactive); in test [3] (at 50.0 µM), -3.7% (inactive) and -8.45% (inactive); in test [4] (setting [7]) it was 49% (inactive); in test [4] (setting [8]), 9% (inactive); in test [4] (at 50.0 µM) it was 4.9% (inactive) and 96.8% (active). For the same compound, the growth inhibition was 99% (active) in test [5] (setting [7]); 14% (inactive) in test [5] (setting [8]); -4.2% (inactive) and 98% (active) in test [5] (at 50.0 µM); 94% (active) in test [6] (setting [7]); 52% (inactive) in test [6] (setting [8]); -11.9% (inactive) and 97.5% (active) in test [6] (at 50.0 µM).
On to `O=C(O)C1(Cc2ccccc2)Cc2cc3c(cc2C1)CCC3`, for which the growth inhibition was 5% (inactive) in test [1] (setting [7]); 5% (inactive) in test [1] (setting [8]); 90% (active) in test [1] (at 50.0 µM); -4% (inactive) in test [2] (setting [7]); -4% (inactive) in test [2] (setting [8]); 92% (active) in test [2] (at 50.0 µM). Also, the growth inhibition is 0% (inactive) in test [3] (setting [7]); 0% (inactive) in test [3] (setting [8]); 87.2% (active) in test [3] (at 50.0 µM); 2% (inactive) in test [4] (setting [7]); 2% (inactive) in test [4] (setting [8]); 89% (active) in test [4] (at 50.0 µM). The growth inhibition in test [5] (setting [7]) was -17% (inactive); in test [5] (setting [8]), -17% (inactive); in test [5] (at 50.0 µM), 89.7% (active); in test [6] (setting [7]), 8% (inactive); in test [6] (setting [8]), 8% (inactive); in test [6] (at 50.0 µM), 84.8% (active).
Turning to `Oc1ccc(C(O)(c2ccccc2)c2ccccc2)cc1`, the growth inhibition is 45% (inactive) and 42% (inactive) in test [1] (setting [7]); 57% (inactive) and 91% (active) in test [1] (setting [8]); 88.8% (active) and 71.1% (active) in test [1] (at 50.0 µM); 51% (inactive) and 25% (inactive) in test [2] (setting [7]); 59% (inactive) and 89% (active) in test [2] (setting [8]); 91.2% (active) and 89.2% (active) in test [2] (at 50.0 µM). The growth inhibition in test [3] (setting [7]) was -30% (inactive) and 35% (inactive); in test [3] (setting [8]) it was 30% (inactive) and 89% (active); in test [3] (at 50.0 µM), 92% (active) and 48.6% (inactive); in test [4] (setting [7]) it was 45% (inactive) and 29% (inactive); in test [4] (setting [8]), 63% (inactive) and 90% (active); in test [4] (at 50.0 µM) it was 89.9% (active) and 65.8% (inactive). Besides, the growth inhibition in test [5] (setting [7]) is 21% (inactive) and 36% (inactive); in test [5] (setting [8]) it was 48% (inactive) and 94% (active); in test [5] (at 50.0 µM), 90.2% (active) and 59.2% (inactive); in test [6] (setting [7]) it was 40% (inactive) and 45% (inactive); in test [6] (setting [8]), 60% (inactive) and 95% (active); in test [6] (at 50.0 µM) it was 88.5% (active) and 69.3% (inactive).
For `CN1C(c2ccccc2)CC(=NO)CC1c1ccccc1` (centres undefined), the growth inhibition in test [1] (setting [7]) was 18% (inactive); in test [1] (setting [8]), 58% (inactive); in test [1] (at 50.0 µM), 24.6% (inactive) and 93.9% (active); in test [2] (setting [7]), 1% (inactive); in test [2] (setting [8]) it was 45% (inactive); in test [2] (at 50.0 µM) it was 6.35% (inactive) and 27.3% (inactive). The growth inhibition in test [3] (setting [7]) is 6% (inactive); in test [3] (setting [8]), 58% (inactive); in test [3] (at 50.0 µM) it was 3.9% (inactive) and 82.2% (active); in test [4] (setting [7]), -12% (inactive); in test [4] (setting [8]) it was 20% (inactive); in test [4] (at 50.0 µM), 5.8% (inactive) and 32.3% (inactive). Besides, the growth inhibition was 7% (inactive) in test [5] (setting [7]); 23% (inactive) in test [5] (setting [8]); -7.15% (inactive) and 62% (inactive) in test [5] (at 50.0 µM); -1% (inactive) in test [6] (setting [7]); 41% (inactive) in test [6] (setting [8]); 30.4% (inactive) and 85.2% (active) in test [6] (at 50.0 µM).
